Measurements as given in PubChem BioAssay AID463173 (ICCB-Longwood Screening Facility, Harvard Medical School, 2010).
About 4,300 (8.3%) of roughly 52,000 compounds were called active. Cut-off read from the data, not from the text of the source: active = survival mostly below about 52% (no sharp cut-off); inactive = mostly above about 56%. The list comes from a sample in which actives are over-represented; it also holds similar structures and randomly drawn compounds.

What follows are molecules tested on DeltatarO mutant (assay: S. aureus survival, RN4220 and DeltatarO strains – OD600, teichoic acid synthesis inhibitors, primary screen (AID 463173)). Conditions: S. aureus RN4220 wild type/DeltatarO growth, OD600, 18 h, hits give low values, screened at 18.75 µg/mL (by protocol).
For `CN(C)S(=O)(=O)n1cc(/C=C(\NC(=O)c2ccccc2)C(=O)NCCCn2ccnc2)c2ccccc21`, the survival was 104% (inactive). For `CCOC(=O)c1c(Nc2cc(C)cc(C)c2)nnc(-c2ccccc2)c1-c1ccccc1`, the survival was 32% (active). In the case of `Cc1ccc(SCc2nc(-c3ccc(C(=O)NCc4ccccc4Cl)cc3)oc2C)cc1`, the survival was 84% (inactive). `COc1ccccc1-c1nc(S(=O)(=O)c2ccc(Cl)cc2)c(N2CCCCCC2)o1` was tested, and the survival was 60% (inactive). `Cc1ccc(C)c(-c2[nH]c3c(c2-c2c(-n4cccc4)n(C)c(=O)[nH]c2=O)c(=O)[nH]c(=O)n3C)c1` was tested, and the survival was 59% (active). `Cc1ccc2nc(-c3ccc(Cl)c(NC(=O)COc4ccc([N+](=O)[O-])cc4)c3)oc2c1` was tested, and the survival was 54% (inactive). For `CCc1nnc2c3ccccc3nc(N3CCN(c4cc(Cl)ccc4C)CC3)n12`, the survival was 104% (inactive). In the case of `COc1ccc(CNC(=O)CCCc2nnc3n(CCC(C)C)c(=O)c4sccc4n23)cc1`, the survival was 93% (inactive). In the case of `Cc1ncc(CO)c2c1Oc1nc(-c3ccc(Cl)cc3)nc(SCC(=O)N3CCCCC3)c1C2`, the survival was 48% (active). For `CCc1ccccc1NC(=O)Cn1c(=O)ccc2cc(S(=O)(=O)N3CCCC3)ccc21`, the survival was 46% (active). In the case of `CCC1CCCCN1CC(=O)N1CCCc2c1c(=O)oc1ccc(OCc3ccccc3)cc21` (configuration not stated), the survival was 18% (active). `COc1ccccc1/C=C(\C#N)c1nc(-c2cc3ccccc3oc2=O)cs1` was tested, and the survival was 56% (active). For `Cc1ccc(S(=O)(=O)Cc2ccc(C(=O)N3CCN(c4cccc(Cl)c4)CC3)o2)cc1`, the survival was 75% (inactive). With `Cc1ccc(-c2nnc(Nc3cccc(Cl)c3)c3ccccc23)cc1S(=O)(=O)N1CCN(C)CC1` the survival was 87% (inactive). `CCc1ccccc1NC(=O)Nc1c(C)n(C)n(-c2ccccc2)c1=O` was tested, and the survival was 88% (inactive). With `COc1cc(C)ccc1OCCSc1nc2ccc(NC(=O)c3ccc4c(c3)OCO4)cc2s1` the survival was 64% (inactive). With `OCC#CCSc1nc2ccccc2s1` the survival was 71% (inactive). For `COc1ccc(OC)c(CCNC(=O)CCn2c(=O)c3cccn3c3ccc(F)cc32)c1`, the survival was 58% (inactive). In the case of `COc1cccc(-n2cc(C(=O)NCc3ccccc3OC)c3ccccc3c2=O)c1`, the survival was 72% (inactive). `Cc1c(C(=O)O)oc2c1-c1nn(Cc3ccccc3Cl)cc1CC2` was tested, and the survival was 80% (inactive). In the case of `CN(C)c1ccc(CN(Cc2ccco2)C(=O)COc2ccc(F)cc2)cc1`, the survival was 91% (inactive). `Cc1cc2nc(-c3ccc(NC(=O)c4ccccc4F)cc3)oc2cc1C` was tested, and the survival was 66% (inactive). `O=C(CCn1c(=O)c2cccn2c2ccc(F)cc21)NCCc1ccc(Cl)cc1` was tested, and the survival was 50% (inactive). In the case of `Fc1ccc(Nc2c3c(nc4nncn24)CCC3)cc1`, the survival was 74% (inactive). `COc1ccc(C(=O)Nc2ccc3nc4c(c(Nc5ccc(OC)c(OC)c5)c3c2)CCCC4)c(OC)c1` was tested, and the survival was 87% (inactive). In the case of `Fc1ccc(-c2nc(-c3cccs3)c(-c3cccs3)[nH]2)cc1`, the survival was 64% (inactive). In the case of `CCN(C(=O)c1cccn(Cc2cccc(Cl)c2)c1=O)c1ccccc1`, the survival was 80% (inactive). With `Cc1cccc(NS(=O)(=O)c2ccc3c(c2)CC(C)N3C(=O)C2CCC2)c1C` (configuration not stated) the survival was 78% (inactive). `COc1nc(-c2ccc(C)cc2)ccc1-c1noc(-c2ccccc2Br)n1` was tested, and the survival was 19% (active). For `O=C(NC1CC(=O)N(c2ccc(F)cc2)C1)c1ccc(S(=O)(=O)N2CCCCC2)cc1` (configuration not stated), the survival was 75% (inactive). With `O=C(NCCCc1ccccc1)c1nn(-c2ccccc2)nc1CO` the survival was 77% (inactive). With `CC1CCN(S(=O)(=O)c2ccc3c(c2)N(CC(=O)NC(C)C)C(=O)CO3)CC1` the survival was 76% (inactive). In the case of `CCOc1ccccc1NC(=O)Nc1nnc(N(C)Cc2ccccc2)s1`, the survival was 53% (active). For `CCn1cc(C(=O)NCc2ccccc2)c(=O)c2cc(S(=O)(=O)N3CCc4ccccc4C3)ccc21`, the survival was 73% (inactive). `CCN(CC)S(=O)(=O)c1ccc2oc(C(=O)Nc3ccc(Br)cc3F)c(C)c2c1` was tested, and the survival was 69% (inactive). With `CC1CCN(S(=O)(=O)c2ccc3c(c2)N(CC(=O)NCCN(C)C)C(=O)CS3)CC1` the survival was 108% (inactive). `O=C(O)CNC(=O)c1sc2ccccc2c1Cl` was tested, and the survival was 84% (inactive). `Cc1ccc(N2CC(NC(=O)c3cc4ccccc4o3)CC2=O)cc1` (configuration not stated) was tested, and the survival was 99% (inactive). For `CCOc1cc(C2C(C(=O)OC)=C(C)NC3=C2C(=O)c2ccccc23)c(Br)cc1OC` (configuration not stated), the survival was 52% (inactive). In the case of `CCN(CC)c1ccc(-n2nc3cc(C)c(NC(=O)c4ccccc4C)cc3n2)c(C)c1`, the survival was 73% (inactive). In the case of `CCOC(=O)c1c(C)oc2ccc(N(C(=O)c3ccncc3)S(=O)(=O)c3ccc(F)cc3C)cc12`, the survival was 79% (inactive). `CC(C)COC(=O)Nc1ccc2c(c1)OCO2` was tested, and the survival was 62% (inactive). For `O=C(c1ccccc1)N1CCN(Cc2ccccc2)CC1`, the survival was 72% (inactive). With `CCCS(=O)(=O)c1ncc(Cl)c(C(=O)Nc2scc(-c3ccccc3)c2C(=O)OCC)n1` the survival was 25% (active). `CCOCCCNC(=O)C(c1ccccc1)N1Cc2ccccc2C1=O` (configuration not stated) was tested, and the survival was 96% (inactive). For `COc1ccccc1OCCn1c(NC(=O)c2ccccc2Cl)nc2ccccc21`, the survival was -3% (active). `COC(=O)c1c(NC(=O)C(C)Oc2ccc(Cl)cc2Cl)sc2c1CCCC2` (configuration not stated) was tested, and the survival was 46% (inactive). In the case of `CCN(C(=O)Cn1cnc2c1c(=O)n(C)c(=O)n2C)c1ccccc1C`, the survival was 87% (inactive). `Cc1cc(=O)n2c(C(=O)Nc3ccc(C)c(C)c3)c(C(=O)Nc3ccccc3)sc2n1` was tested, and the survival was 52% (inactive). `CCn1c(CNC(=O)C(OC)c2ccccc2)nnc1SC` (configuration not stated) was tested, and the survival was 87% (inactive). In the case of `CCOc1ccc(-c2nc3ccccc3c(=O)o2)cc1`, the survival was 68% (inactive). With `COC(=O)C1(C)NC(c2ccccc2C)C2C(=O)N(C)C(=O)C21` (configuration not stated) the survival was 54% (active). For `O=C(CCS(=O)(=O)c1cccc2nonc12)Nc1ccc(F)cc1F`, the survival was 124% (inactive). For `Cc1ccc(OCC(=O)Nc2nc(-c3ccc(Br)cc3)ns2)cc1C`, the survival was 110% (inactive). `CC(C)Nc1ccc(-c2nc(-c3ccco3)no2)cc1[N+](=O)[O-]` was tested, and the survival was 107% (inactive). In the case of `Cn1c(SCCC(=O)O)nc2ccccc21`, the survival was 83% (inactive). With `Cc1ccc(OCC(=O)Nc2nnc(SCc3cc(=O)n4cccc(C)c4n3)s2)cc1` the survival was 76% (inactive). `CCc1ccc(NC(=O)c2cnn(-c3ccccc3)c2-n2cccc2)cc1` was tested, and the survival was 31% (active). For `O=C(Cn1nc(-c2ccc(Cl)cc2)c2ccccc2c1=O)NCCN1CCOCC1`, the survival was 97% (inactive). For `CC1CCN(S(=O)(=O)c2ccc3c(c2)CCN3C(=O)Nc2ccc(Br)cc2)CC1`, the survival was 69% (inactive). For `CCOC(=O)c1c(NC(=O)c2cc(-c3ccc(Br)cc3)on2)sc(C(C)=O)c1C`, the survival was 88% (inactive). For `Cc1ccc(NC(=O)CCS(=O)(=O)c2ccc3c(c2)oc(=O)n3C)c(Br)c1`, the survival was 80% (inactive). In the case of `Cc1cccc(CCNc2ncnc3onc(-c4ccc(Cl)cc4)c23)c1`, the survival was 33% (active). In the case of `O=C(Nc1cccc(F)c1)[C@@H](c1ccccc1)N1Cc2ccccc2C1=O`, the survival was 46% (active). `O=C(CSc1nc2c([nH]c3ccccc32)c(=O)n1-c1ccccc1)c1ccc(Cl)cc1` was tested, and the survival was 92% (inactive). For `CCN(CC)C(=O)Cn1c(=O)n(-c2ccc(Cl)cc2)c(=O)c2c3c(sc21)CCCCC3`, the survival was 89% (inactive). `Cc1cccc(-c2nc3c(cnn3-c3ccccc3)c(=O)n2-c2ccc(Br)cc2)c1` was tested, and the survival was 139% (inactive). `CC(C)c1ccc(NC(=O)c2cccc3c2C(=O)N(C2CCCCC2)C3)cc1` was tested, and the survival was -10% (active). With `Cc1c(Cl)cccc1-n1ncc(C(=O)N2CCc3ccccc3C2)c1C1CCN(C(=O)OC(C)(C)C)CC1` the survival was 85% (inactive). `CCc1ccc(OC(C)C(=O)Nc2c(C(=O)c3ccccc3)oc3ccccc23)cc1` (configuration not stated) was tested, and the survival was 38% (inactive). `CCCCCCOc1ccc(/C=C/C(=O)Nc2sc3c(c2C(=O)OC)CCC3)cc1OC` was tested, and the survival was 69% (inactive). `COC(=O)c1ccc(CSc2nc3c([nH]c4ccccc43)c(=O)n2-c2cccc(Cl)c2)o1` was tested, and the survival was 79% (inactive). `COc1ccc(CCNc2ncnc3c2cnn3-c2ccc(C)cc2)cc1` was tested, and the survival was 81% (inactive). With `COCCCNC(=O)C(=O)Nc1c2c(nn1-c1cccc(Cl)c1)CSC2` the survival was 79% (inactive). `CC(=O)N1CCC2(CC1)OC(=O)C(C)=C2C(=O)NCc1ccc(Cl)cc1` was tested, and the survival was 58% (inactive). `CCCCSc1ncnc2c1sc1nc(N3CCOCC3)c3c(c12)CCCC3` was tested, and the survival was 77% (inactive). In the case of `COc1ccccc1CNC(=O)Cn1nc(C)c2nn(-c3ccc(Cl)cc3)c(C)c2c1=O`, the survival was 63% (inactive). In the case of `Cc1cc(C)cc(OCCCn2c(-c3ccc(Cl)cc3)nc3ccccc3c2=O)c1`, the survival was 58% (inactive). In the case of `CCC(Oc1ccccc1)C(=O)Nc1cccc(OCc2cc(=O)n3cccc(C)c3n2)c1` (configuration not stated), the survival was 128% (inactive). `O=C(Nc1nnc(S(=O)(=O)N2CCCCC2)s1)c1ccc(F)cc1` was tested, and the survival was 79% (inactive). With `COc1ccc(/C=C/c2nc(-c3ccccc3O)n(-c3ccccc3)n2)cc1OC` the survival was 13% (active). `CCOC(=O)C1CCN(c2cc3c(cc2NC(=O)c2ccc(Cl)cc2)n(C)c(=O)n3C)CC1` was tested, and the survival was 93% (inactive). In the case of `C(#Cc1ccccc1)CN1CCCCC1`, the survival was 107% (inactive). `Cc1c(C(=O)N2CCCC2)oc2c1-c1nn(CC(=O)NCc3cccc(Br)c3)cc1CC2` was tested, and the survival was 75% (inactive). For `CCOC(=O)c1ccccc1NC(=O)c1sc2ccccc2c1Cl`, the survival was 36% (active). `Cc1ccc(Cn2cc(S(=O)(=O)c3ccc(Cl)cc3)c(=O)c3cc4c(cc32)OCO4)cc1` was tested, and the survival was 77% (inactive). `CCOC(=O)C1CCN(S(=O)(=O)c2cc3c4c(c2)C(C)C(=O)N4CCC3)CC1` (configuration not stated) was tested, and the survival was 98% (inactive).
